Experimental data from PubChem BioAssay (Tox21).
Results filed as inconclusive are left out. Active and inactive are the calls of the source. Unless noted, calls follow the shape of the dose curve; as a rule, active = well fitted curve in the direction sought with a large enough effect in the repeat runs; inconclusive = weak or mixed curves; inactive = no such curve, though single readings can be large; an effect the other way counts as inactive or inconclusive.

Key:
[1] = qHTS assay to identify small molecule antagonists of the sonic hedgehog signaling (Shh) pathway (AID 1259369; calls by dose curve; also: nearly all actives have a fitted effect of over 45% in size)
Outline: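 NIH/3T3-derived Gli1-Luc reporter cells plated 4 h, dosed with compound, then stimulated with conditioned medium for 24 h at 37 C. Firefly luciferase luminescence read after 30 min with detection reagent at room temperature.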

[2] = molecular target: Estrogen receptor beta (Homo sapiens) (UniProt Q92731); experiment: qHTS assay to identify small molecule antagonists of the estrogen receptor beta (ER-beta) signaling pathway (AID 1259378; active = well fitted inhibition curve with a large enough effect in the signal ratio in the repeat runs, not every such curve was filed as active; the % refers to the signal ratio)
Outline: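 ER-beta-UAS-bla HEK293T (GripTite) cells in 2% charcoal-stripped FBS medium were preincubated 6 hr at 37C, dosed with compound, then stimulated with 1 nM E2 (final) for 16 hr; beta-lactamase reporter read by B/G FRET fluorescence after 2 hr substrate loading.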

[3] = qHTS assay to identify small molecule agonists of the androgen receptor (AR) signaling pathway in the presence of an antagonist - cell viability counter screen (AID 1259379);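 also: MDA-kb2 human breast cancer cells carrying an MMTV luciferase reporter; series mostly up to about 92 µM; nearly all actives have a fitted effect of over 25% in size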
Outline: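 MDA-kb2 cells (MMTV-luciferase, AR/GR), 3,000/well, 5 h attachment, then 3.0 µM nilutamide (final) and compounds at 15 concentrations. Viability by CellTiter-Fluor fluorescence after 16 h at 37 °C, 0% CO2, in the reporter wells.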

[4] = qHTS assay to identify small molecule agonists of the estrogen receptor beta (ER-beta) signaling pathway - cell viability counter screen (AID 1259380); also: nearly all actives have a fitted effect of over 30% in size
Outline: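 ER-beta-UAS-bla HEK293T cells in medium with 2% charcoal-stripped FBS, pre-incubated 6 hr, then treated 16 hr at 37C. Cytotoxicity read in the same wells by CellTiter-Glo luminescence after 30 min at room temperature.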

[5] = qHTS assay to identify small molecule antagonists of the estrogen receptor beta (ER-beta) signaling pathway - cell viability counter screen (AID 1259382); also: series mostly up to about 92 µM; nearly all actives have a fitted effect of over 55% in size
Outline: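 ER-beta-UAS-bla HEK293T cells in 2% charcoal-stripped FBS medium, treated with compound plus 1 nM 17-beta-estradiol for 16 h at 37C. Viability read by CellTiter-Glo luminescence after 30 min at room temperature in the same wells.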

[6] = molecular target: Estrogen receptor (Homo sapiens) (UniProt P03372); experiment: qHTS assay to identify small molecule agonists of the estrogen receptor alpha (ER-alpha) signaling pathway in the presence of an antagonist (AID 1259383; calls by dose curve; also: top concentration of the series differs between compounds; nearly all actives have a fitted effect of over 15% in size)
Outline: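 VM7Luc4E2 cells express endogenous full-length ER-alpha with an ERE-luciferase reporter and were hormone-deprived for 5 days. Compounds at 15 concentrations were added with 10.0nM ICI-182,780 for 22hr at 37C. Luminescence was read with ONE-Glo.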

[7] = molecular target: Thyrotropin receptor (Homo sapiens) (UniProt P16473); experiment: qHTS assay to identify small molecule antagonists of the thyroid stimulating hormone receptor (TSHR) signaling pathway (AID 1259385; calls by dose curve; also: nearly all actives have a fitted effect of over 20% in size)
Outline: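 TSHR-HEK293 cells were plated and held 18 h at 37C/5% CO2, then given compound plus Ro20-1724 and stimulated with TSH at 1.5 ng/mL final. After 30 min at room temperature, cAMP was detected with cAMP-d2/anti-cAMP-cryptate (1 h) by fluorescence.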

[8] = qHTS assay to identify small molecule agonists of the estrogen receptor alpha (ER-alpha) signaling pathway in the presence of an antagonist - cell viability counter screen (AID 1259386);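 also: series mostly up to about 92 µM; cells exposed to compounds for 22 h at 37 °C before the viability read; nearly all actives have a fitted effect of over 30% in size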
Outline: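 Cell viability in VM7Luc4E2 cells (endogenous full-length ER-alpha) measured by CellTiter-Fluor fluorescence in the same wells as the luciferase screen. Cells pre-cultured 5 days in charcoal-stripped serum, then treated 22 h with compounds at 15 concentrations plus 10.0nM ICI-182,780.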

[9] = molecular target: Progesterone receptor (Homo sapiens) (UniProt P06401); experiment: qHTS assay to identify small molecule agonists of the progesterone receptor (PR) signaling pathway (AID 1346784; calls by dose curve; also: nearly all actives have a fitted effect of over 30% in size)
Outline: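 Seed PR-UAS-bla HEK 293T cells (2% charcoal-stripped FBS), incubate 6 hr at 37C; add compounds in DMSO, 16 hr at 37C; add LiveBLAzer B/G substrate, 2 hr RT; read fluorescence intensity.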

[10] = molecular target: Progesterone receptor (Homo sapiens) (UniProt P06401); experiment: qHTS assay to identify small molecule antagonists of the progesterone receptor (PR) signaling pathway (AID 1346795; active = well fitted inhibition curve with a large enough effect in the signal ratio in the repeat runs, not every such curve was filed as active; the % refers to the signal ratio)
Outline: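 Screening used a GripTite HEK293T line with PR-responsive UAS-beta-lactamase. Cells were challenged with compound in the presence of 1 nM R5020 final for 16 hr at 37C; B/G FRET substrate, 2 hr room temperature, fluorescence.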

[11] = qHTS assay to identify small molecule antagonists of the progesterone receptor (PR) signaling pathway - cell viability counter screen (AID 1346798); also: series mostly up to about 92 µM; nearly all actives have a fitted effect of over 50% in size
Outline: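 Measures cytotoxicity in parallel with the PR antagonist reporter read: HEK293T PR-UAS-bla cells get compound and R5020 for 16 hr, and remaining viable cells are quantified by CellTiter-Glo luminescence.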

[12] = qHTS assay to identify small molecule agonists of the progesterone receptor (PR) signaling pathway - cell viability counter screen (AID 1346799; calls by dose curve; also: nearly all actives have a fitted effect of over 45% in size)
Outline: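 Using the same plates as the PR reporter screen, HEK293T PR-UAS-bla cells received compounds for 16 hr at 37C and were then lysed with CellTiter-Glo; luminescence was read 30 min later at room temperature.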

[13] = qHTS assay to identify small molecule antagonists of the TGF-beta/Smad signaling pathway - cell viability counter screen (AID 1346824); also: nearly all actives have a fitted effect of over 50% in size
Outline: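 SBE-bla HEK 293T cells were plated overnight at 37 C, then given compounds in DMSO plus TGF-beta1 (added as 0.25 ng/mL solution) for 5 hr. After the bla read, CellTiter-Glo was added to the same wells and luminescence read after 30 min at room temperature.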

[14] = qHTS assay to identify small molecule agonists of the TGF-beta/Smad signaling pathway - cell viability counter screen (AID 1346829); also: top concentration of the series differs between compounds; nearly all actives have a fitted effect of over 45% in size
Outline: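 In parallel with the Smad reporter read, viability of HEK 293T cells stably carrying SBE-bla is quantified by ATP luminescence following 5 hr compound treatment.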

[15] = qHTS assay to identify small molecule agonists of the TGF-beta/Smad signaling pathway (AID 1346859; active = well fitted activation curve with a large enough effect in the signal ratio in the repeat runs, not every such curve was filed as active; the % refers to the signal ratio; also: series mostly up to about 77 µM)
Outline: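 Beta-lactamase reporter activity downstream of Smad binding elements was measured in stably transfected HEK 293T cells; compounds were incubated for 5 hr, substrate for 2 hr at room temperature.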

[16] = Human pregnane X receptor (PXR) small molecule agonists, qHTS cell viability counter screen (AID 1346977); also: nearly all actives have a fitted effect of over 50% in size
Outline: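 After a 5hr pre-incubation, PXR-Luc HepG2 cells received compounds plus positive control in DMSO and were kept 24hr at 37C. Cell viability was quantified by fluorescence from CellTiter-Fluor added for the final hour.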

[17] = qHTS assay to identify small molecule agonists or antagonists of the thyroid stimulating hormone receptor (TSHR) signaling pathway - wild type cell line counter screen (AID 1259384; calls by dose curve)
Outline: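 Wild-type HEK293 cells were plated 18 h at 37 C/5% CO2, pin-dosed with compound plus Ro20-1724 medium, held 30 min at room temperature, then given cAMP-d2 and anti-cAMP-cryptate; fluorescence was read after 1 h. Fifteen concentrations, triplicate.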

[18] = molecular target: Thyrotropin-releasing hormone receptor (Homo sapiens) (UniProt P34981); experiment: qHTS assay to identify small molecule antagonists of the thyrotropin-releasing hormone receptor (TRHR) signaling pathway (AID 1346877; active = well fitted inhibition curve with a large enough effect in the repeat runs, not every such curve was filed as active; also: series mostly up to about 51 µM)
Outline: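 TRHR-expressing HEK293 cells loaded with calcium dye for 2 h at 37 C; compounds pre-incubated 5 min at room temperature before TRH challenge at 1 nM final. Intracellular calcium fluorescence read kinetically for 3 min; 15 concentrations in triplicate.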

[19] = molecular target: Thyrotropin-releasing hormone receptor (Homo sapiens) (UniProt P34981); experiment: qHTS assay to identify small molecule agonists of the thyrotropin-releasing hormone receptor (TRHR) signaling pathway (AID 1346891; calls by dose curve; also: series mostly up to about 58 µM)
Outline: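 Overnight-plated (18 h, 37 °C, 5% CO2) TRHR-Hek293 cells; 2 h calcium dye at 37 °C; compound in DMSO; 3-min kinetic fluorescence read.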
% is scaled to controls: 0 for no effect and ±100 for the full control effect.

Chain of Thyrotropin receptor (Homo sapiens) (P16473 whole entry, looked up): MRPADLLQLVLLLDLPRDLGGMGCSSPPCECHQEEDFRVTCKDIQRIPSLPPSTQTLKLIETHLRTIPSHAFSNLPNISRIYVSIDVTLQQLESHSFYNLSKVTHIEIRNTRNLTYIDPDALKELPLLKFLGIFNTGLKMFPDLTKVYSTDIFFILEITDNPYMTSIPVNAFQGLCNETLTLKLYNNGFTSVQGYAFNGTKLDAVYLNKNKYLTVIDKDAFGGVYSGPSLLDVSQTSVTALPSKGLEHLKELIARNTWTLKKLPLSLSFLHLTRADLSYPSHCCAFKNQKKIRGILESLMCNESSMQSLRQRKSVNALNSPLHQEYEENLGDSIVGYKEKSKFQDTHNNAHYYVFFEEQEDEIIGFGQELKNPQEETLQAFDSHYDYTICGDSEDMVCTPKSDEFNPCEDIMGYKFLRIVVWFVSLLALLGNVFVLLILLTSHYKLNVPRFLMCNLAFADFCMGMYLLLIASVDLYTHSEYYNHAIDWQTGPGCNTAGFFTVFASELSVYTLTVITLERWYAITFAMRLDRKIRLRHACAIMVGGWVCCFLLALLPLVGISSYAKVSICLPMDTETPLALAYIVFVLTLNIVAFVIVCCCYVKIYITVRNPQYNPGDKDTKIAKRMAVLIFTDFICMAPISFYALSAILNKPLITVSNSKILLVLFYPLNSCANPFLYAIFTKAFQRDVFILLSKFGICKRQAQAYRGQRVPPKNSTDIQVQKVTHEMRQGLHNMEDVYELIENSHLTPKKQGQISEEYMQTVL
Chain of Estrogen receptor beta (Homo sapiens) (Q92731 whole entry, looked up): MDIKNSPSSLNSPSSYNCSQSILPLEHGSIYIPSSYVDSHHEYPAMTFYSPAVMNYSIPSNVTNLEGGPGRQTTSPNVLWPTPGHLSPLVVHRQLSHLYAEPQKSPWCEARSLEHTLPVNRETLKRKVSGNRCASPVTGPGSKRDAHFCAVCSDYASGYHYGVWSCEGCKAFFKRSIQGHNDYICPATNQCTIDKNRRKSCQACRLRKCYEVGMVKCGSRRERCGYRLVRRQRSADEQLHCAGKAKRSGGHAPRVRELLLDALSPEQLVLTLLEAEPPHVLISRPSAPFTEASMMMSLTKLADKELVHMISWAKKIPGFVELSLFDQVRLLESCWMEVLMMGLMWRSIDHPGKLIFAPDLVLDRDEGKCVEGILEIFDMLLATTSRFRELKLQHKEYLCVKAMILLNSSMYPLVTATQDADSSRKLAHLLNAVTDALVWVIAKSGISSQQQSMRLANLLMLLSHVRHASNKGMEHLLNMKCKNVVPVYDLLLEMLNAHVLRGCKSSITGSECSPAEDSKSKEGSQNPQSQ
Chain of Estrogen receptor (Homo sapiens) (P03372 whole entry, looked up): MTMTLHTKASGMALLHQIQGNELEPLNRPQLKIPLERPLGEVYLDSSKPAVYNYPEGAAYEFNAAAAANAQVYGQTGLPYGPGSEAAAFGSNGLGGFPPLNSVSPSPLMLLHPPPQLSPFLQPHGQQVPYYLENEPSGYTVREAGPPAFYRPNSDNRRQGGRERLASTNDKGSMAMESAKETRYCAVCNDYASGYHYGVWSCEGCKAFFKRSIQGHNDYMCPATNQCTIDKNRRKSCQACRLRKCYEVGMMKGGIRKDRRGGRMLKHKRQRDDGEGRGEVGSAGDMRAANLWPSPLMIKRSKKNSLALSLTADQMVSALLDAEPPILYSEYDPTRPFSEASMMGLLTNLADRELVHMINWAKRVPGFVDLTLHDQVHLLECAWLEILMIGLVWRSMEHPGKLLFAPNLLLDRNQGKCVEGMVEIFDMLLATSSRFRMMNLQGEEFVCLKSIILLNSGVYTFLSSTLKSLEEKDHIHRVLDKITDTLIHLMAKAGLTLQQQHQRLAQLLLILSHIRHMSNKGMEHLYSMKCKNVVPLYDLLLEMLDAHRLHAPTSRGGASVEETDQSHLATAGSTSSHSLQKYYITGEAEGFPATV
Chain of Thyrotropin-releasing hormone receptor (Homo sapiens) (P34981 whole entry, looked up): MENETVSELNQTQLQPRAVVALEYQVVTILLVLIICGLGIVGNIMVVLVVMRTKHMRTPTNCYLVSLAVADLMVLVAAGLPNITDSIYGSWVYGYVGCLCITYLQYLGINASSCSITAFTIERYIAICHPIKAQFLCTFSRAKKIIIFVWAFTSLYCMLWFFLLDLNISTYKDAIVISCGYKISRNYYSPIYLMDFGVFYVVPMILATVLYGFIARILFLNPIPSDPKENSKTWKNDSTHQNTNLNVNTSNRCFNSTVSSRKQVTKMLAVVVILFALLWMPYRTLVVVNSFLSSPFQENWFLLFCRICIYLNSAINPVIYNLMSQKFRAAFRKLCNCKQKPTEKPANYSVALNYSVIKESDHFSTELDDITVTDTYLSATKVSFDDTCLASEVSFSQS
Chain of Progesterone receptor (Homo sapiens) (P06401 whole entry, looked up): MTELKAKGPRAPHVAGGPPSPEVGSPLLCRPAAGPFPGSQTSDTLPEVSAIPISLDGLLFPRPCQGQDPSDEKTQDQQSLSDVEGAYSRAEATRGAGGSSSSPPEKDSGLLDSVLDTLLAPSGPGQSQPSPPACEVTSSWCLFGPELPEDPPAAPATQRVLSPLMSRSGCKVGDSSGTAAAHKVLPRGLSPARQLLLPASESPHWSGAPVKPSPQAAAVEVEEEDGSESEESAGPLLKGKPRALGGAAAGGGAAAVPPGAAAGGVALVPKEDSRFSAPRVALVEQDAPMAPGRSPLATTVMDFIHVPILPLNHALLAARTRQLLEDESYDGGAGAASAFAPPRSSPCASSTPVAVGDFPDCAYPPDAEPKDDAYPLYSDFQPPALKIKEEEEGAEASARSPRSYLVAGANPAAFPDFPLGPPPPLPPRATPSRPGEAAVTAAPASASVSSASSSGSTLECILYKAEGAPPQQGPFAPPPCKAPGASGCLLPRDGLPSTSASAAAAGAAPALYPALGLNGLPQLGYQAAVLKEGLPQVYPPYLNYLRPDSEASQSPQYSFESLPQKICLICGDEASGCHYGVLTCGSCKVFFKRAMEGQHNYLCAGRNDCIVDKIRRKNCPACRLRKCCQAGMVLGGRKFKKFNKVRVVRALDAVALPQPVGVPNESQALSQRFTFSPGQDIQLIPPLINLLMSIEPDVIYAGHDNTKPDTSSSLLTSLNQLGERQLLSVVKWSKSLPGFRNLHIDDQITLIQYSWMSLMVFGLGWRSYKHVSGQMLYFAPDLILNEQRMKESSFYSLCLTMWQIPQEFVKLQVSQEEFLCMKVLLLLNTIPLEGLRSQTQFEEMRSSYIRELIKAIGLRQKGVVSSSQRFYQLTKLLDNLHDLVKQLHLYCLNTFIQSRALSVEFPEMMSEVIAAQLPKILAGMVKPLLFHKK

CCOC(=O)Nc1ccc(NCc2ccc(F)cc2)nc1N
inactive: Potency [1] | outcome [2] | Potency [3] | Potency [4] | Potency [5] | Potency [6] | Potency [7] | Potency [8] | Potency [9] | Potency [10] | Potency [11] | Potency [12] | Potency [13] | outcome [14] | outcome [15] | Potency [16]

CCc1nccnc1CC
inactive: Potency [1] | activity change, negative = cytotoxicity [3] 1.15% [at 19 µM] | activity change, negative = cytotoxicity [4] 3.58% [at 19 µM] | activity change, negative = cytotoxicity [5] 15.2% [at 19 µM] | activation [6] -0.0927% [at 19 µM] | cAMP activity change [17] -3.22% [at 18.9 µM] | activity change, negative = inhibition [7] 0.0688% [at 19 µM] | activity change, negative = cytotoxicity [8] 1.02% [at 19 µM] | activation [9] 0.626% [at 19 µM] | Potency [10] | Potency [11] | activity change, negative = cytotoxicity [12] -10.8% [at 19 µM] | viability change, negative = cytotoxic [13] 4.47% [at 15.8 µM] | activity change, negative = cytotoxicity [14] 3.37% [at 15.8 µM] | activation [15] 1.18% [at 15.8 µM] | activity, negative = inhibition [18] 3.49% [at 10.5 µM] | activation [19] 0.11% [at 11.8 µM] | activity change, negative = cytotoxicity [16] -1.38% [at 19 µM]

N[C@@H](C(=O)N[C@@H]1C(=O)N2C(C(=O)O)=C(Cl)CS[C@H]12)c1ccccc1
inactive: activity change, negative = inhibition [1] -3.06% [at 8.39 µM] | activity change, negative = cytotoxicity [3] -6.11% [at 8.39 µM] | activity change, negative = cytotoxicity [4] 2.28% [at 8.39 µM] | activity change, negative = cytotoxicity [5] 5.71% [at 8.39 µM] | activation [6] 0.817% [at 8.39 µM] | cAMP activity change [17] -1.5% [at 8.39 µM] | activity change, negative = inhibition [7] 1.57% [at 8.39 µM] | activity change, negative = cytotoxicity [8] -0.6% [at 8.39 µM] | activation [9] 0.163% [at 8.39 µM] | activity change, negative = inhibition [10] 5.57% [at 8.39 µM] | activity change, negative = cytotoxicity [11] 1.94% [at 8.39 µM] | activity change, negative = cytotoxicity [12] -11.1% [at 8.39 µM] | viability change, negative = cytotoxic [13] -15% [at 6.97 µM] | activity change, negative = cytotoxicity [14] -0.75% [at 6.97 µM] | activation [15] 1.83% [at 6.97 µM] | activity, negative = inhibition [18] 1.85% [at 4.65 µM] | activation [19] -0.0304% [at 5.23 µM] | activity change, negative = cytotoxicity [16] 4.82% [at 8.39 µM]

CCOc1ccc(C(=O)OCCN(CC)CC)cc1
inactive: Potency [1] | outcome [2] | Potency [3] | Potency [4] | Potency [5] | Potency [7] | Potency [8] | Potency [9] | Potency [10] | Potency [11] | Potency [12] | Potency [13] | outcome [15] | Potency [16]

CN1CC(=O)NC1=N
inactive: Potency [1] | outcome [2] | Potency [3] | Potency [4] | Potency [5] | outcome [17] | Potency [7] | Potency [8] | Potency [9] | Potency [10] | Potency [11] | Potency [12] | outcome [14] | outcome [15] | outcome [18] | outcome [19] | Potency [16]

COC(C)(C)CCCC(C)CC=O (stereo unspecified)
inactive: Potency [1] | outcome [2] | Potency [3] | Potency [4] | Potency [5] | outcome [17] | Potency [7] | Potency [8] | Potency [9] | Potency [10] | Potency [13] | outcome [18] | outcome [19] | Potency [16]

CCOC(=O)c1ccc(C)cc1
inactive: Potency [1] | outcome [2] | Potency [3] | Potency [4] | Potency [5] | Potency [6] | Potency [8] | Potency [9] | Potency [10] | Potency [12] | Potency [13] | outcome [15] | outcome [19] | Potency [16]
